Measured values as given in PubChem BioAssay (Tox21).
Results filed as inconclusive are left out. The source made the active and inactive calls. Unless noted, the call rests on the fitted dose curve; in most records, active means well fitted curve in the direction sought with a large enough effect in the repeat runs; inconclusive means weak or mixed curves; inactive means no such curve, though single readings can be large; an effect the other way counts as inactive or inconclusive.

How the values were obtained:
[1] = qHTS assay to identify small molecule antagonists of the estrogen receptor alpha (ER-alpha) signaling pathway using the BG1 cell line in the presence of 0.1 nM 17-beta-estradiol - cell viability counter screen (AID 1259241); further: nearly all actives have a fitted effect of over 40% in size; further: potency means the concentration at half of the fitted maximal effect
In short: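 Estradiol-stimulated (0.1 nM) VM7Luc4E2 cells exposed to compounds 22 hr; viability measured by fluorescence of cleaved CellTiter-Fluor substrate after 30 min.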

[2] = qHTS assay to identify small molecule antagonists of the androgen receptor (AR) signaling pathway using the MDA cell line in the presence of 0.5 nM R1881 - cell viability counter screen (AID 1259242); further: nearly all actives have a fitted effect of over 45% in size; further: potency means the concentration at half of the fitted maximal effect
In short: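 MDA-kb2 cells (MMTV-luciferase, AR/GR responsive) were treated with compounds plus 0.5 nM R1881 (final) for 16 hr at 37C, 0% CO2. Viability was then read in the same wells as live-cell protease fluorescence (CellTiter-Fluor, 30 min).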

[3] = molecular target: Androgen receptor (Homo sapiens) (UniProt P10275); assay: qHTS assay to identify small molecule antagonists of the androgen receptor (AR) signaling pathway using the MDA cell line in the presence of 0.5 nM R1881 (AID 1259243); further: nearly all actives have a fitted effect of over 50% in size; further: potency means the concentration at half of the fitted maximal effect
In short: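 MDA-kb2 cells (MMTV-luciferase, responsive to AR and GR) at 3,000/well, rested 5 h at 37C, 0% CO2, then given compounds plus 0.5 nM R1881 (final) for 16 hr. Luciferase read with ONE-Glo after 30 min at room temperature.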

[4] = molecular target: Estrogen receptor (Homo sapiens) (UniProt P03372); assay: qHTS assay to identify small molecule antagonists of the estrogen receptor alpha (ER-alpha) signaling pathway using the BG1 cell line in the presence of 0.1 nM 17-beta-estradiol (AID 1259244); further: nearly all actives have a fitted effect of over 50% in size
In short: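 VM7Luc4E2 cells (endogenous full-length ER-alpha, 4×ERE-luciferase), kept 5 days in phenol red-free, charcoal-stripped FBS medium; 4,000 cells/well. Compounds added with 0.1 nM (final) 17beta-estradiol, 22 hr at 37C; luminescence read with ONE-Glo after 30 min.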

[5] = qHTS assay to identify small molecule HDAC inhibitors (AID 1259364); further: nearly all actives have a fitted effect of over 45% in size; further: potency means the concentration at half of the fitted maximal effect
In short: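 Wild-type HCT-116 cells, plated overnight at 37 C, exposed to compounds 2 hr at 37 C; luminogenic HDAC-Glo substrate then added 30 min at room temperature. Luminescence reports relative endogenous class I/II HDAC activity.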

[6] = qHTS assay to identify small molecule HDAC inhibitors - cell viability counter screen (AID 1259365); further: nearly all actives have a fitted effect of over 50% in size; further: potency means the concentration at half of the fitted maximal effect
In short: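 After overnight seeding at 1,500 cells per well, wild-type HCT-116 cultures took up compounds in DMSO for 2hr at 37 C. Viable cell content came from luminescence with CellTiter-Glo.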

[7] = qHTS assay to identify small molecule agonists of the sonic hedgehog signaling (Shh) pathway - cell viability counter screen (AID 1259366); further: nearly all actives have a fitted effect of over 50% in size; further: potency means the concentration at half of the fitted maximal effect
In short: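 Same-well cytotoxicity read. Gli1-Luc reporter 3T3 cells; compounds 24hr, 37C/5% CO2; CellTiter-Fluor fluorescence.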

[8] = qHTS assay to identify small molecule antagonists of the sonic hedgehog signaling (Shh) pathway - cell viability counter screen (AID 1259367); further: nearly all actives have a fitted effect of over 55% in size; further: potency means the concentration at half of the fitted maximal effect
In short: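 Cells: 3T3 Gli1-Luc, 2,000/well, 4 hr pre-incubation. Compounds in DMSO, then conditioned medium. Incubation 24 hr, 37C, 5% CO2. CellTiter-Fluor at 23 hr, 1 hr, fluorescence.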

[9] = qHTS assay to identify small molecule agonists of the sonic hedgehog signaling (Shh) pathway (AID 1259368; calls by dose curve;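 further: NIH/3T3-derived 3T3Gli1-Luc cells carrying a stable Gli1-driven firefly luciferase reporter; series mostly up to about 92 µM; nearly all actives have a fitted effect of over 15% in size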)
In short: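 NIH/3T3-derived 3T3Gli1-Luc cells with stably integrated Gli1-driven firefly luciferase, 2,000 cells/well, compounds added after 4 hr. Incubated 24 hr at 37C, 5% CO2; luminescence read after 30 min with luciferase reagent at room temperature.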

[10] = molecular target: Estrogen receptor beta (Homo sapiens) (UniProt Q92731); assay: qHTS assay to identify small molecule antagonists of the estrogen receptor beta (ER-beta) signaling pathway (AID 1259378; active means well fitted inhibition curve with a large enough effect in the signal ratio in the repeat runs, not every such curve was filed as active; the % refers to the signal ratio)
In short: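 Antagonist mode: compounds added to beta-lactamase reporter HEK293T ER-beta-UAS cells stimulated with E2 (1nM final), 16 hr at 37C. LiveBLAzer B/G FRET substrate, 2 hours room temperature, fluorescence read-out.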

[11] = qHTS assay to identify small molecule agonists of the androgen receptor (AR) signaling pathway in the presence of an antagonist - cell viability counter screen (AID 1259379); further: nearly all actives have a fitted effect of over 25% in size; further: potency means the concentration at half of the fitted maximal effect
In short: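 MDA-kb2 cells (MMTV-luciferase, AR/GR), 3,000/well, 5 h attachment, then 3.0 µM nilutamide (final) and compounds at 15 concentrations. Viability by CellTiter-Fluor fluorescence after 16 h at 37 °C, 0% CO2, in the reporter wells.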

[12] = qHTS assay to identify small molecule agonists of the estrogen receptor beta (ER-beta) signaling pathway - cell viability counter screen (AID 1259380); further: nearly all actives have a fitted effect of over 30% in size; further: potency means the concentration at half of the fitted maximal effect
In short: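 ER-beta-UAS-bla HEK293T cells in medium with 2% charcoal-stripped FBS, pre-incubated 6 hr, then treated 16 hr at 37C. Cytotoxicity read in the same wells by CellTiter-Glo luminescence after 30 min at room temperature.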

[13] = molecular target: Androgen receptor (Homo sapiens) (UniProt P10275); assay: qHTS assay to identify small molecule agonists of the androgen receptor (AR) signaling pathway in the presence of an antagonist (AID 1259381; calls by dose curve; further: nearly all actives have a fitted effect of over 15% in size)
In short: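 MDA-kb2 cells carrying MMTV-luciferase (AR/GR responsive), 3,000 cells/well, co-treated with 3.0 uM nilutamide final. Compounds at 15 concentrations, 16 hr at 37C without CO2. Luciferase luminescence read after 30 min with ONE-Glo.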

[14] = qHTS assay to identify small molecule antagonists of the estrogen receptor beta (ER-beta) signaling pathway - cell viability counter screen (AID 1259382); further: nearly all actives have a fitted effect of over 55% in size; further: potency means the concentration at half of the fitted maximal effect
In short: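 ER-beta-UAS-bla HEK293T cells in 2% charcoal-stripped FBS medium, treated with compound plus 1 nM 17-beta-estradiol for 16 h at 37C. Viability read by CellTiter-Glo luminescence after 30 min at room temperature in the same wells.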

[15] = molecular target: Estrogen receptor (Homo sapiens) (UniProt P03372); assay: qHTS assay to identify small molecule agonists of the estrogen receptor alpha (ER-alpha) signaling pathway in the presence of an antagonist (AID 1259383; calls by dose curve; further: nearly all actives have a fitted effect of over 15% in size; further: potency means the concentration at half of the fitted maximal effect; on activation: top concentration of the series differs between compounds)
In short: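 VM7Luc4E2 cells express endogenous full-length ER-alpha with an ERE-luciferase reporter and were hormone-deprived for 5 days. Compounds at 15 concentrations were added with 10.0nM ICI-182,780 for 22hr at 37C. Luminescence was read with ONE-Glo.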

[16] = qHTS assay to identify small molecule agonists or antagonists of the thyroid stimulating hormone receptor (TSHR) signaling pathway - wild type cell line counter screen (AID 1259384; calls by dose curve)
In short: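 Counter screen in untransfected Hek293: compounds (15-point titration, triplicate) plus phosphodiesterase inhibitor Ro20-1724 added after 18 h plating; 30 min RT. Intracellular cAMP via competitive d2/cryptate immunoassay, 1 h incubation.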

[17] = molecular target: Thyrotropin receptor (Homo sapiens) (UniProt P16473); assay: qHTS assay to identify small molecule antagonists of the thyroid stimulating hormone receptor (TSHR) signaling pathway (AID 1259385; calls by dose curve; further: nearly all actives have a fitted effect of over 20% in size)
In short: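 Antagonist mode: compound-treated TSHR-expressing HEK293 cells were stimulated with 1.5 ng/mL TSH (final) in presence of Ro20-1724 for 30 min at RT. HTRF cAMP detection after 1 h; each compound tested at 15 concentrations, triplicate.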

[18] = qHTS assay to identify small molecule antagonists of the sonic hedgehog signaling (Shh) pathway (AID 1259369; calls by dose curve; further: nearly all actives have a fitted effect of over 45% in size; further: potency means the concentration at half of the fitted maximal effect)
In short: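 NIH/3T3-derived Gli1-Luc reporter cells plated 4 h, dosed with compound, then stimulated with conditioned medium for 24 h at 37 C. Firefly luciferase luminescence read after 30 min with detection reagent at room temperature.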

[19] = molecular target: Estrogen receptor beta (Homo sapiens) (UniProt Q92731); assay: qHTS assay to identify small molecule agonists of the estrogen receptor beta (ER-beta) signaling pathway (AID 1259377; active means well fitted activation curve with a large enough effect in the signal ratio in the repeat runs, not every such curve was filed as active; the % refers to the signal ratio; further: potency means the concentration at half of the fitted maximal effect)
In short: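 Read-out: beta-lactamase FRET fluorescence. Cell line: ER-beta-UAS-bla HEK293T in 2% charcoal-stripped FBS. Exposure: 16 hr at 37C. Substrate step: 2 h at room temperature.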

[20] = qHTS assay to identify small molecule phospholipidosis (PLD) inducers (AID 1259344; active means well fitted curve in the direction sought with a large enough effect; an effect the other way counts as inactive or inconclusive)
In short: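 Phospholipidosis is scored by imaging LipidTOX-stained pits in HepG2 cells exposed to compound for 24 h at 37 C; pit counts and integrated intensities per well and per cell serve as outputs.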

Measured: Potency

Chain of Thyrotropin receptor (Homo sapiens) (P16473 whole entry, looked up): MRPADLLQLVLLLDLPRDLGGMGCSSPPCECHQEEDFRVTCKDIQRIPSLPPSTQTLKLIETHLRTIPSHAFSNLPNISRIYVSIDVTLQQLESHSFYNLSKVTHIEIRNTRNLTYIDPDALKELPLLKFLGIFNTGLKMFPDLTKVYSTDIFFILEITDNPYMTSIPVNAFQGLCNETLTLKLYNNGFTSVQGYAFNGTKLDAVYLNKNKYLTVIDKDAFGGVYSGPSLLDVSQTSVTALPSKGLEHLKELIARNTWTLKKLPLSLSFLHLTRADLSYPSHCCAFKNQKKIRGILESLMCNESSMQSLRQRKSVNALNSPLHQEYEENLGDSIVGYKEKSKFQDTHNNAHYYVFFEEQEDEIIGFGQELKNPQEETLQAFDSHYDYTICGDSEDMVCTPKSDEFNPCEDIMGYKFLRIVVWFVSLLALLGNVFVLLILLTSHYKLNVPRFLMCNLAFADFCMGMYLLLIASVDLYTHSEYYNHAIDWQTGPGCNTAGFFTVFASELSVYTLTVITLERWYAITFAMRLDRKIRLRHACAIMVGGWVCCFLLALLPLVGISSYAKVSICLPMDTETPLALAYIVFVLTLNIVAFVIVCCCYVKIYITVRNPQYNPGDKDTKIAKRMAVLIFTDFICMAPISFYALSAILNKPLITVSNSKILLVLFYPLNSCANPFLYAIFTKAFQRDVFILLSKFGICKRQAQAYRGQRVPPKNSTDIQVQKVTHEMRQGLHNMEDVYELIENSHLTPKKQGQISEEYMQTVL
Chain of Estrogen receptor (Homo sapiens) (P03372 whole entry, looked up): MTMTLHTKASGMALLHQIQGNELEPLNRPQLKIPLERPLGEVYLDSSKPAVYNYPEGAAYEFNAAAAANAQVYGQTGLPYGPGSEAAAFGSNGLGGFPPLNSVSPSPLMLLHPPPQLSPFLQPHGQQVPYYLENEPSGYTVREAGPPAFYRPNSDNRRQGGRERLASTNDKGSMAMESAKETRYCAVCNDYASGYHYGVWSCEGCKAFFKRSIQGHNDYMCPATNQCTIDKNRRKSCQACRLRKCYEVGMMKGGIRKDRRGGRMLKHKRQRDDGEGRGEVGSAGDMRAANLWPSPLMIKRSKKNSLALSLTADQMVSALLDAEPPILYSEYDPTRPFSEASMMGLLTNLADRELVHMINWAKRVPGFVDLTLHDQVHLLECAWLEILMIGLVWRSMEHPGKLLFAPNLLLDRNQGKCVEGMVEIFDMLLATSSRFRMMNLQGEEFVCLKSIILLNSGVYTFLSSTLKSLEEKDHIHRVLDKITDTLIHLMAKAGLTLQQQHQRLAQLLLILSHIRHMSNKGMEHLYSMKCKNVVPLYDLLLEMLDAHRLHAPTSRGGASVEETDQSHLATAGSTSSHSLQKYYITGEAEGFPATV
Chain of Estrogen receptor beta (Homo sapiens) (Q92731 whole entry, looked up): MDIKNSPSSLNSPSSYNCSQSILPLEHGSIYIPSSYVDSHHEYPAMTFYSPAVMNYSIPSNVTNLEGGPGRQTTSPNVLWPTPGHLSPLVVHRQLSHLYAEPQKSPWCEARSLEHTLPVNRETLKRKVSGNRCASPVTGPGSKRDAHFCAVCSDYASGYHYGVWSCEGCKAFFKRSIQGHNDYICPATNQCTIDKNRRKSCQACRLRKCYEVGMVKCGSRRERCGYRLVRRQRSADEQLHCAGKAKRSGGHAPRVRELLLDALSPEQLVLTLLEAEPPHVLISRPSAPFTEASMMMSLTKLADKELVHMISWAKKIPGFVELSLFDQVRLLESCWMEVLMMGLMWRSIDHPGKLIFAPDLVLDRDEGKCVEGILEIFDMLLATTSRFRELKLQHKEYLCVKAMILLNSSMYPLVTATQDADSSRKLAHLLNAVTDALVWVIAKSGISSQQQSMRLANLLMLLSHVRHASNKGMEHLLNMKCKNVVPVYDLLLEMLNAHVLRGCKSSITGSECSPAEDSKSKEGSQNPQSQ
Chain of Androgen receptor (Homo sapiens) (P10275 whole entry, looked up): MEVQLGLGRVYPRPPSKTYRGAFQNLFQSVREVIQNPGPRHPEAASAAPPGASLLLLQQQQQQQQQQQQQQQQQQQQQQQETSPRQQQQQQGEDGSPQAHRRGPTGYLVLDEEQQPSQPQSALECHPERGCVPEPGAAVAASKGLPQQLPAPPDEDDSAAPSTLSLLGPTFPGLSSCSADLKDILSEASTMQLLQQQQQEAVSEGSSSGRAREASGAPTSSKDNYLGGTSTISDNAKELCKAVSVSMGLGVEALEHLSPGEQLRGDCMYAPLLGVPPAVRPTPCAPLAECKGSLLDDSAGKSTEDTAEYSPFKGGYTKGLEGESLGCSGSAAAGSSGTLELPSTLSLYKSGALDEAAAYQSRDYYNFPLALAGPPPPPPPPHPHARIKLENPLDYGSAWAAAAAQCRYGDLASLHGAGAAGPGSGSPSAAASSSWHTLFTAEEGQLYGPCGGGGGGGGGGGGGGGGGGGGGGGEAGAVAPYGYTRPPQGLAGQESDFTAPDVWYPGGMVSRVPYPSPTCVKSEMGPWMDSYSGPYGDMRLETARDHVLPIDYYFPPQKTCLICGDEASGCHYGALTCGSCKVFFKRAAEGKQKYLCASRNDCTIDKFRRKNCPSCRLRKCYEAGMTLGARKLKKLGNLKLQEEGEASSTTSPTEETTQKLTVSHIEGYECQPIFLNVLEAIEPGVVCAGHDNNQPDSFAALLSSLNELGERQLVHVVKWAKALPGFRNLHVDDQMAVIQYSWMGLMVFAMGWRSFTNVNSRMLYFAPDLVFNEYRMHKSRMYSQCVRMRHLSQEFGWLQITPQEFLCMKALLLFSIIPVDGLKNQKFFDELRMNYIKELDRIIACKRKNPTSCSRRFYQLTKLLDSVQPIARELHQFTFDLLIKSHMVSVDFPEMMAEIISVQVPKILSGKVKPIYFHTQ

COc1cc(OC)c2ccc(=O)oc2c1
not listed: [18] | [19] | [20]
inactive: all other assays above

CC1CCCC(=O)C1=O (stereo unspecified)
not listed: [15] | [16] | [17] | [20]
inactive: all other assays above

CCC(C)(C)C(=O)O
not listed: [15] | [20]
inactive: all other assays above

Cc1cn([C@H]2C[C@H](F)[C@@H](CO)O2)c(=O)[nH]c1=O
inactive: all assays above

CN1C(CSCC(F)(F)F)Nc2cc(Cl)c(S(N)(=O)=O)cc2S1(=O)=O (stereo unspecified)
not listed: [18]
inactive: all other assays above

COC(=O)CC(C(C)=O)C(=O)OC (stereo unspecified)
not listed: [7] | [12] | [17] | [20]
inactive: all other assays above

O=NN(CCCl)C(=O)NCCCl
not listed: [11] | [15] | [18]
inactive: all other assays above

CCN(CC)c1ccc(C(=C2C=CC(=[N+](CC)CC)C=C2)c2ccc(S(=O)(=O)O)cc2S(=O)(=O)[O-])cc1
inactive: [9] | [19] | [10] | [13]
active: [1] 12.2 µM | [2] 27.3 µM | [3] 9.69 µM | [5] 3.86 µM | [6] 21.7 µM | [7] 24.3 µM | [8] 17.2 µM | [11] 27.3 µM | [12] 27.3 µM

C[C@H](CS)C(=O)N1CCC[C@H]1C(=O)O
not listed: [4] | [15] | [17]
inactive: all other assays above

CNS(=O)(=O)c1cc(C(=O)N2CCC(CCN3C4CCC3CC(n3c(C)nc5ccccc53)C4)(c3cccc(F)c3)CC2)c(Cl)cc1F (stereo unspecified)
active: [3] 24.3 µM | [18] 15.4 µM | [12] 5.45 µM | [14] 7.7 µM
inactive: [1] | [2] | [5] | [6] | [8] | [9] | [13] | [16] | [17]

O=C(c1ccccc1)c1ccc(O)cc1
active: [3] 24.6 µM | [8] 49.1 µM | [18] 15.5 µM | [19] 12.3 µM | [15] 49.1 µM
not listed: [4] | [10] | [11] | [20]
inactive: all other assays above

CCOC(=O)Oc1ccc(CCNC(=O)[C@H](CCSC)NC(C)=O)cc1OC(=O)OCC
not listed: [10] | [17] | [19] | [20]
inactive: all other assays above

CCOC(=O)c1ccc(NC(=O)CN2CCCCC2)cc1
not listed: [10] | [11] | [12] | [19]
inactive: all other assays above

C=Cc1ccc(OC(C)=O)cc1
not listed: [10] | [19] | [20]
inactive: all other assays above

CCCCCCCC(=O)OCCCCCC
not listed: [4] | [10] | [15] | [17] | [20]
inactive: all other assays above
